Data on 93 compounds can be found in PubChem BioAssay AID1619 (SRMLSC, 2009).

The campaign covered roughly 220,000 compounds. About 830 (0.38%) were called active. These entries were drawn from the full list. Measured potencies and affinities stand elsewhere. Unmarked numbers belong to inactive results.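 The calls were made as follows: active = compound inhibiting the enzyme by more than half at any dose during confirmatory dose-response retesting; inconclusive = strong single-dose inhibitors picked by rank but not retested; inactive = the rest.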

For this experiment, the target named is Leucine aminopeptidase (Plasmodium falciparum (isolate 3D7)) (UniProt Q8IL11). The experiment is described as follows: P. falciparum M17LAP inhibitors, primary screen, biochemical, fluorogenic H-Leu-NHMec substrate, 1536-well (AID 1619).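 Also: plate controls were full reaction with DMSO carrier for no effect and no enzyme background for full effect.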 To be noted: recombinant M17LAP, H-Leu-NHMec fluorogenic kinetic assay; at 30 µM; active compounds read high.
Leucine aminopeptidase (Plasmodium falciparum (isolate 3D7)), sequence (Q8IL11 whole entry, looked up): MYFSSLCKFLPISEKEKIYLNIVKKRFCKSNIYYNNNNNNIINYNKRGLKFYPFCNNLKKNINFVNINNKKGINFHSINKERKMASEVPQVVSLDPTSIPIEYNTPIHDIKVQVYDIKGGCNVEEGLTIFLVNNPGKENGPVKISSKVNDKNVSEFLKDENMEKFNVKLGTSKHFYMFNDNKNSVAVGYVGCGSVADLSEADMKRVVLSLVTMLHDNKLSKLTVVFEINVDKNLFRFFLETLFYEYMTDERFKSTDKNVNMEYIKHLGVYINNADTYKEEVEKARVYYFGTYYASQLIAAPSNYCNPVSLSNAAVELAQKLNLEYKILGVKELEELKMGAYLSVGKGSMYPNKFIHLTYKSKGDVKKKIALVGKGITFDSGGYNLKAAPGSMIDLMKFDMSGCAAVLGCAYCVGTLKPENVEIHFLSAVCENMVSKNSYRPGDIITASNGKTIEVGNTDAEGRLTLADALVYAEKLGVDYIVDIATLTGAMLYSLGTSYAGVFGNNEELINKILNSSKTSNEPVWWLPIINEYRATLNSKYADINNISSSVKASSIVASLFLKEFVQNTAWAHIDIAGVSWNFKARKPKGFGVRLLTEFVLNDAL
For the compound `Cc1ccc(-c2cc(C(=O)NCc3ccco3)no2)cc1`, the inhibition (as a rule, the relative decrease from the control value, in per cent) was -5.12%.

As for `COc1cc(SC)ccc1C(=O)NCCN1CCOCC1`, the inhibition is -0.03%. Turning to `O=C(c1cccc(NS(=O)(=O)c2cccc(F)c2)c1)N1CCN(c2ccccc2)CC1`, the inhibition is -9.4%. For the compound `Cn1c(SCC(=O)Nc2ccc(N3CCOCC3)cc2)nnc1-c1ccccc1`, the inhibition is -0.5%. Regarding `COc1ccc(/C=N\N=C2/SC(CC(=O)O)C(=O)N2c2ccc(O)cc2)cc1` (stereo not drawn), the inhibition is 45.6%. With `COc1ccc(/C=N/N=C2\SC(CC(=O)O)C(=O)N2c2ccccc2)cc1` (stereo not drawn), the inhibition is 33.9%. The same measure for `Cc1ccc2cc(C)c3nnc(SCC(=O)N4CCCc5ccccc54)n3c2c1C`: 1.13%. The same measure for `Cc1cc(C(=O)CN2C(=O)NC3(CCCc4ccccc43)C2=O)c(C)n1Cc1ccccc1` (stereo not drawn): 7.63%; for `CCOc1ccccc1NC(=O)NC1(C(=O)N2CCN3CCCC3C2)CCCCC1` (stereo not drawn): 20.5%; for `O=C(CSc1nc2ccccc2n1CCc1ccccc1)c1ccc(O)c(O)c1`: -0.72%. The same measure for `Cc1cc(SCC(=O)c2ccc(O)c(O)c2)n2nc(C)c(-c3ccccc3)c2n1`: 16.1%; for `CCn1c(SCC(=O)c2ccc(C)cc2)nnc1-c1ccncc1`: 3.05%.

As for `Cc1cc(SCC(=O)c2ccc(O)c(O)c2)nc2ccccc12`, the inhibition was 36.2%. `CCn1c(SCC(=O)c2ccccc2)nnc1-c1cccnc1`: the inhibition is 14.5%.

Turning to `Cn1cnnc1SCC(=O)c1ccc(O)c(O)c1`, the inhibition was 38.8%. For the compound `CCn1c(SCC(=O)O)nnc1-c1ccccc1`, the inhibition is -5.68%.

Consider `CCn1c(SCC(=O)OC)nnc1-c1ccc(C)cc1`, for which the inhibition is 3.28%. In the case of `Cc1ccc2cc(CN(CC3CCCO3)S(=O)(=O)c3cccc4nsnc34)c(=O)[nH]c2c1` (stereo not drawn), the inhibition was -1.29%. The same measure for `O=C(COC(=O)c1ccc[nH]c1=O)NCC1CCCO1` (stereo not drawn): -1.42%; for `Cc1ccc(S(=O)(=O)N2CCN(CC(=O)NC3CCCc4ccccc43)CC2)c(C)c1` (stereo not drawn): 5.05%. `CC(NC(=O)C(C)N1C(=O)C2C3CC(C(Br)C3Br)C2C1=O)c1ccccc1` (stereo not drawn): the inhibition is 10.6%. Consider `C=CCOC(=O)C1=C(C)Nc2ncnn2C1c1cc(Br)ccc1F` (stereo not drawn), for which the inhibition is -2.3%. Regarding `Cc1ccc(CSc2nnc(SCC(=O)N/N=C/C=C/c3ccccc3[N+](=O)[O-])s2)cc1`, the inhibition is 5.78%. Regarding `S=c1[nH]nc(-c2ccccn2)n1/N=C/c1ccco1`, the inhibition is 0.92%. Take `CCOc1ccc(C(=O)CN2CCN(S(=O)(=O)c3ccc(F)cc3)CC2)cc1`: the inhibition is 26.6%. For the compound `CCOc1ccc(C(=O)CN2CCN(S(=O)(=O)c3ccc(Br)cc3)CC2)cc1`, the inhibition was 41.1%. Regarding `CC(C)[C@H](NS(=O)(=O)c1ccc2c(c1)OCCO2)C(=O)OCC(=O)Nc1ccccc1Cl`, the inhibition was 9.34%. The same measure for `Cc1ccc(C)c(NC(=O)c2ccccc2NS(=O)(=O)c2cc([N+](=O)[O-])ccc2C)c1`: 31.8%; for `CC(=O)Nc1ccc(NS(=O)(=O)c2cc([N+](=O)[O-])ccc2C)cc1`: 1.99%; for `CCN(CC)CCN(C(=O)c1ccc2c(c1)CCCC2)c1nc2ccc(F)cc2s1`: -4.78%. On to `c1ccc(CCNc2nc(-c3ccncc3)nc3ccccc23)cc1`, for which the inhibition was 11.8%. For the compound `Cc1ccsc1C(=O)NNC(=O)C1CC=CCC1C(=O)O` (stereo not drawn), the inhibition was 28%. For `COC(=O)c1sccc1NC(=O)C1CC=CCC1C(=O)O` (stereo not drawn) the value was 36.4%; for `CCOC(=O)c1c(-c2ccc(OC)c(OC)c2)csc1NC(=O)C1CCCO1` (stereo not drawn), -3.98%. The same measure for `CCOC(=O)c1c(-c2ccccc2)csc1NC(=O)C1CCCO1` (stereo not drawn): 17.1%; for `COC(=O)c1c(-c2cccc(C)c2)csc1NC(=O)C1CCCO1` (stereo not drawn): -0.44%; for `COC(=O)c1c(-c2ccccc2)csc1NC(=O)c1ccco1`: 4.09%. For the compound `CC(C)OC(=O)c1c(-c2ccc(C(C)C)cc2)csc1NC(=O)C1CCCO1` (stereo not drawn), the inhibition is 16.2%. On to `CCc1ccc(-c2csc(NC(=O)C3CCCO3)c2C(=O)OC(C)C)cc1` (stereo not drawn), for which the inhibition was 57.8%. Regarding `COc1ccc(NC(=O)C2=C(C)NC(=O)NC2c2cccs2)c(OC)c1` (stereo not drawn), the inhibition was 2.25%. The same measure for `COc1ccc(OCC(=O)OC2CCCN(C)C2)cc1` (stereo not drawn): 3.48%. The same measure for `Cc1c(-c2ccc(Cl)cc2)oc(=O)c2c(N)n(-c3ccccc3)nc12`: -7.58%; for `CCN(c1ccccc1)S(=O)(=O)c1cc(C(=O)OC(C)C(=O)Nc2ccc3c(c2)OCCO3)ccc1C` (stereo not drawn): -0.98%. Regarding `Cn1c(SCC(=O)NCCN2C(=O)CSC2=O)nnc1-c1ccccc1`, the inhibition was -14.5%.

As for `Cc1cc(C)c(-c2c(O)c3cnn(-c4ccccc4)c3[nH]c2=O)c(C)c1`, the inhibition was 13.5%.

With `Cc1ccc(CC(=O)N2CCOCC2)cc1`, the inhibition is 0.85%. As for `Cc1ccc2ccccc2[n+]1CCCS(=O)(=O)[O-]`, the inhibition is 7.83%.

In the case of `CCOC(=O)c1c(-c2cccc([N+](=O)[O-])c2)csc1NC(=O)C1CC1`, the inhibition was -5.68%.

On to `COC(=O)c1c(-c2ccccc2)csc1NC(=O)C1CC=CCC1C(=O)O` (stereo not drawn), for which the inhibition is 6.75%. With `CCOC(=O)c1c(-c2ccc(F)cc2)csc1NC(=O)C1CC=CCC1C(=O)O` (stereo not drawn), the inhibition is 3.77%. Take `CCOC(=O)c1c(-c2ccc(C)cc2)csc1NC(=O)C1CCCO1` (stereo not drawn): the inhibition was -4.23%.

For `CCOC(=O)c1c(-c2cccc([N+](=O)[O-])c2)csc1NC(=O)C1CCCCC1`, the inhibition was -7.16%.

As to `COC(=O)c1c(-c2ccc(C)cc2)csc1NC(=S)NC(=O)c1ccc(F)cc1`, the inhibition was -17.5%. The same measure for `Cc1nn(-c2ccccc2)c(N)c1C(O)(CSc1nccn1C)C(F)(F)F` (stereo not drawn): -3.48%.

With `CCC(CC)c1nnc(NC(=O)C2=NNC(=O)CC2)s1`, the inhibition is -4.73%.

`COc1ccc(-c2cc(=O)n(-c3ccc([N+](=O)[O-])cc3)[nH]2)cc1`: the inhibition is 2.52%. Take `Nn1cnc2sc3c(c2c1=O)CCC3`: the inhibition was 0.94%.

In the case of `CCC(=O)Nc1ccc2c(c1)C(=O)c1ccccc1C2=O`, the inhibition was -6.31%. Turning to `COC(=O)N1[C@H](C)C=C[C@]1(Cc1ccccc1)C(=O)O`, the inhibition was 2.77%. For `CCOC(=O)c1ccc(Cl)c(NC(=O)c2ccc(-c3ccccc3)cc2)c1` the value was -7.72%; for `COc1ccc(N2C(=O)/C(=C/c3ccc([N+](=O)[O-])cc3)C=C2c2ccccc2)cc1`, -15.3%. The same measure for `COc1ccccc1Nc1nc(-c2c(C)nc3ncccn23)cs1`: 11.3%; for `COc1ccc(C2C(C#N)=C(N)OC3=C2C(=O)CC(C)(C)C3)cc1` (stereo not drawn): 7%; for `CN=c1scc(C)n1/N=C/c1ccc(O)c(O)c1O`: 59%. `CCN=c1scc(C)n1/N=C/c1ccsc1`: the inhibition is 12.2%. For `CCCCN(CC)CCCNC(=O)c1cc2c(=O)n(C)c3ccccc3c2n1C`, the inhibition is -2.09%.

Turning to `O=C(O)CCN1C(=O)/C(=C\c2ccncc2)SC1=S`, the inhibition was 12.4%. As for `COc1ccc(C(=O)CCC(=O)O)cc1`, the inhibition is 2.45%. Turning to `COc1ccc(/C=C2/SC(=S)N(CCC(=O)O)C2=O)cc1`, the inhibition was 38.8%. On to `C/C(=C1/SC(=S)N(CCC(=O)O)C1=O)c1ccc(O)cc1`, for which the inhibition was 52.2%.

As to `C=CCNC(=O)CCCc1ccccc1`, the inhibition is 11.4%.

Turning to `CC1CCCCN1C(=O)Cn1cnc2c1c(=O)n(C)c(=O)n2C` (stereo not drawn), the inhibition is 0.19%. As to `Cc1cc(-c2ccccc2)nc(Oc2cccc(C(F)(F)F)c2)c1S(C)(=O)=O`, the inhibition is -2.06%. For `COc1cccc(-n2nc3c(=S)[nH]nc(C)c3c2C)c1`, the inhibition is -3.52%.

Regarding `O=C(O)COCC(=O)Nc1cc(C(F)(F)F)cc(C(F)(F)F)c1`, the inhibition is -0.47%.

Regarding `COc1ccccc1NS(=O)(=O)c1ccc(NC(=O)c2ccncc2)cc1`, the inhibition is -5.68%. In the case of `Cc1ccccc1-c1cc(=O)c2c(O)cccc2o1`, the inhibition is -7.05%. On to `COc1ccc(-c2cc(=O)c3c(O)c(OC)c(O)cc3o2)cc1`, for which the inhibition is -3.88%. For `COc1ccc(C2=NOC(C(=O)Nc3cc(C)on3)C2)cc1` (stereo not drawn), the inhibition is -16.7%. As for `COc1ccccc1NC(=O)CSC1CC(=O)N(c2ccc3c(c2)OCO3)C1=O` (stereo not drawn), the inhibition was 2.14%. On to `COC(=O)c1ccc(N2C(=O)CC(SCC(=O)Nc3ccc(OC)cc3)C2=O)cc1` (stereo not drawn), for which the inhibition is -6.08%. Take `COC(=O)[C@@]1(Cc2ccccc2)[C@H]2c3cc(C(=O)N4CCCC4)n(CCSCCO)c3C[C@H]2CN1C(=O)c1ccccc1`: the inhibition is 2.66%. For `CN(CCC#N)S(=O)(=O)c1ccc2[nH]cc(C(=O)NCCc3ccccc3)c(=O)c2c1` the value was -16%. For `Cc1cc(Cl)ccc1C(=O)C1CCCN(C(=O)CCn2cnnn2)C1` (stereo not drawn) the value was 5.92%.

For the compound `CCOc1ccccc1C1C(C#N)=C(N)Oc2n[nH]c(CC)c21` (stereo not drawn), the inhibition was 29.4%. With `CCCc1[nH]nc2c1C(c1ccccc1OCC)C(C#N)=C(N)O2` (stereo not drawn), the inhibition is 8.34%. As for `CCOC(=O)N1CCC(N2C(=O)c3ccccc3C2Nc2ccc3c(c2)OCCO3)CC1` (stereo not drawn), the inhibition was -7.29%. Turning to `CCn1c(-c2cc(-c3ccc(C)cc3)nc3ccccc23)n[nH]c1=S`, the inhibition is -3.9%.

For the compound `CCCCS(=O)(=O)N1CN(S(=O)(=O)CCCC)C2NC(=O)NC21` (stereo not drawn), the inhibition is 0.79%. The same measure for `CCCCc1cc(=O)oc2c(C)c(OCc3nn[nH]n3)ccc12`: 6.82%; for `CCCc1cc(=O)oc2c(C)c(OCc3nn[nH]n3)ccc12`: -5.76%; for `O=C(NC1CCCCC1)c1ccccc1NC(=S)NC(=O)C1CC1`: 5.81%. With `S=C(Nc1ccccc1)Nc1ccccc1-n1cccc1`, the inhibition was -5.63%.
